RmlCD inh mix: RmlC and RmlD coupled enzyme inhibitors, primary screen, biochemical, 384-well, compound mixtures, retest | RmlC/RmlD coupled enzyme inhibition, 384-well mixture HTS | actives 0.39% (n = 110,000) | AID 1532, 2009 | inhibition, % at 5.5 µM; in the data active = inhibition above about 30%, passing the limit was not always enough
HIV RNase H inh: HIV-1 RT RNase H inhibitors, primary screen, biochemical, fluorescence; Gag-Pol polyprotein (Human immunodeficiency virus type 1 group M subtype B (isolate …; RT-RNase H RNA/DNA duplex cleavage; inhibition, % at 10 µM; actives 1.9% (n = 65,000); AID 565, 2006; in the data active = inhibition above about 50%
RmlCD artifact: counter-screen for RmlC/RmlD inhibitors: fluorescence artifact, dose response, artefact control, biochemical | shares compounds with RmlCD inh mix | AID 1696, 2009 | calls only | actives 96% (n = 360) | RmlC/RmlD assay fluorescence artifact counter-screen; call rule not given here;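 also: compound alone with no enzyme and no substrates present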
A number is an active result; 0 = inactive; - = not tested or not shown; + = active, no number. This excerpt belongs to a sample that is enriched for hits.

SMILES | RmlCD inh mix | HIV RNase H inh | RmlCD artifact
CN(C(=O)C1CCCO1)c1nnc(-c2ccncc2)s1 (stereo not drawn) | 161 | 0 | +
CCn1ncc([N+](=O)[O-])c1C(=O)N1CCCC1 | 0 | - | -
COc1ccc(Cl)cc1N1CC(c2nc3ccccc3[nH]2)CC1=O (stereo not drawn) | 0 | 0 | -
CCOc1ccc(C(=O)Nc2ccccc2N2CCCC2)cc1 | 0 | - | -
CCOc1ccc(NC(=O)c2cccc(OC(=S)N3CCC(C)CC3)c2)cc1 | 0 | - | -
COC(=O)C1=C2c3[nH]c4ccccc4c3CCN2C(=O)CC1 | 0 | - | -
CC(=O)OCC(=O)NCc1ccc2c(c1)OCO2 | 0 | 0 | -
CCCSc1cc(N2CCOCC2)nc(-c2ccccc2Cl)n1 | 0 | - | -
CNC(=O)c1c(NC(=O)c2ccc(N3C(=O)CCC3=O)cc2)sc2c1CCCC2 | 0 | - | -
O=C(NCc1ccco1)c1ccc2nc3sc4c(c3c(=O)n2c1)CCCC4 | 46 | 0 | +
Cc1cccc(C)c1OCC(=O)Nc1cccc(-c2nnc(-c3ccccc3)o2)c1 | 0 | 0 | -
CCCCCCN(C(=O)CCCCCN1C(=O)NC(c2ccccc2)C(C(=O)OCc2ccccc2)=C1C)C(C(=O)NCCCC)c1ccc(OCC(=O)OC)c(C(=O)OC)c1 (stereo not drawn) | 0 | - | -
COC(=O)c1cc(=O)c2cccc(OC)c2[nH]1 | - | - | 0
COc1ccc(C2CC(=O)N3CN(c4ccc(C)c(Cl)c4)CSC3=C2C#N)cc1 (stereo not drawn) | 0 | 0 | -
Cc1ccc(OCCOCCn2ccnc2)c(Br)c1 | 0 | 0 | -
COC(=O)c1ccc(-c2sc3nc(N4CCOCC4)c4c(c3c2N)CCCC4)o1 | 116 | 0 | +
CC(C)(C)NC(=O)CN(C(=O)C1(C)CC(=O)N=C2C=CC=CN21)C1CCCC1 (stereo not drawn) | 39 | 0 | +
O=C(OCc1ccccc1)c1cn(-c2ccccc2)nc1-c1ccncc1 | 0 | - | -
Cc1ccc(F)cc1NC(=O)C12CC3CC(C1)CC(n1cnc([N+](=O)[O-])n1)(C3)C2 | 0 | - | -
COc1ccc(CN2CCn3ncc(C(=O)Nc4cc(C)cc(C)c4)c3C2=O)cc1 | 0 | - | -
COc1ccc(-c2ccnc3c(C#N)cnn23)cc1 | - | - | +
COC(=O)CSc1ccccc1C(=O)OC | 0 | 0 | -
NC(=O)c1nn(-c2ccccc2)nc1N | 43 | 0 | +
COc1ccc(N2CCN(C(=O)CC3NC4CCCCC4NC3=O)CC2)cc1 (stereo not drawn) | 0 | 0 | -
N#Cc1cnn2c(-c3ccccc3)ccnc12 | 0 | - | -
SMILES | RmlCD inh mix | HIV RNase H inh | RmlCD artifact
NC(=O)CC(NC(=O)Cc1cccc2ccccc12)c1ccc(N2CCN(c3ccc(F)cc3)CC2)c([N+](=O)[O-])c1 (stereo not drawn) | 0 | - | -
COc1ccc(OC)c(C2CC(=O)N3CN(c4cccc(Cl)c4C)CSC3=C2C#N)c1 (stereo not drawn) | 0 | 0 | -
CCOC(=O)C1=C(CSc2nc(-c3ccccc3)ccc2C#N)OC(N)=C(C#N)C1c1cccnc1 (stereo not drawn) | 45 | - | +
CC(C(=O)NC1CCCC1)N(C(=O)c1ccc(-c2ccccc2)[nH]1)c1ccccc1F (stereo not drawn) | 0 | - | -
COCC(=O)N(C)c1nnc(-c2ccccn2)s1 | 111 | 0 | +
CN(C(=O)C1CCCO1)c1nnc(-c2ccccn2)s1 (stereo not drawn) | 162 | 0 | +
COc1ccc(C(=O)N/N=C/c2ccc3cccc(OCc4ccccc4)c3n2)cc1 | 0 | - | 0
COc1ccccc1-c1nnc(N(C)C(=O)C2CCCO2)s1 (stereo not drawn) | 37 | 0 | +
O=C(OC1C[C@@H]2CC3C[C@H](C1)N2CC3=O)c1c[nH]c2ccccc12 (stereo partly drawn) | 0 | - | -
CC1C/C(=N/NC(=O)c2cccc(F)c2)c2ccc(O)cc2C1 (stereo not drawn) | 0 | - | -
CCOc1cc2[nH]c(=O)n(CC3CCC(C(=O)NCCCOC)CC3)c(=O)c2cc1OCC (stereo not drawn) | 0 | 0 | -
